# Assay outcomes: PubChem BioAssay, several laboratories
# MEKK2mut PB1 HTS: MEK5 binding signal on mutant MEKK2 PB1, primary screen, biochemical, multiplex bead flow cytometry, Alexa488-MEK5 | percent response, % at 10 µM | Alexa488-MEK5 binding to MEKK2 mutant | 290,000 compounds, 0.35% hits; in the data active = percent response above about 24%, passing the limit was not always enough
# MEKK2 WT-MEK5: modulators of MEK5 binding to wildtype MEKK2, primary screen, biochemical, multiplex bead flow cytometry, Alexa488-MEK5; Mitogen-activated protein kinase kinase kinase 2 (Homo sapiens), Q9Y2U5; Alexa488-MEK5 binding to MEKK2 WT; actives lie on both sides; binding response (% of control), % at 10 µM; 290,000 compounds, 1.1% hits; in the data active = binding response below about 67% or above about 130%
# UBC13 inh: UBC13 polyubiquitin chain formation inhibitors, primary screen, biochemical, TR-FRET, uHTS; inhibition, % at 20 µM; AID 485273, 2010; 330,000 compounds, 0.47% hits; in the data active = inhibition above about 45%, passing the limit was not always enough
# MEKK3 PB1 HTS: modulators of MEKK3-MEK5 PB1 binding, primary screen, biochemical, wildtype MEKK3, multiplex bead flow cytometry, Alexa488-MEK5 | bead-based flow cytometry, Alexa488-MEK5 binding to MEKK3; actives lie on both sides; 0 = blocked by unlabeled MEK5, 100 = vehicle | binding response (% of control), % at 10 µM | 290,000 compounds, 1.4% hits | AID 1529, 2009 | Mitogen-activated protein kinase kinase kinase 3 (Homo sapiens), Q99759;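 active = binding response more than 3 SD above or below the average of its plate-row segment, actives on both sides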;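 also: Alexa488 bead fluorescence after subtracting the streptavidin-only scavenger bead signal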
# Target sequence (Q99759 whole entry, looked up): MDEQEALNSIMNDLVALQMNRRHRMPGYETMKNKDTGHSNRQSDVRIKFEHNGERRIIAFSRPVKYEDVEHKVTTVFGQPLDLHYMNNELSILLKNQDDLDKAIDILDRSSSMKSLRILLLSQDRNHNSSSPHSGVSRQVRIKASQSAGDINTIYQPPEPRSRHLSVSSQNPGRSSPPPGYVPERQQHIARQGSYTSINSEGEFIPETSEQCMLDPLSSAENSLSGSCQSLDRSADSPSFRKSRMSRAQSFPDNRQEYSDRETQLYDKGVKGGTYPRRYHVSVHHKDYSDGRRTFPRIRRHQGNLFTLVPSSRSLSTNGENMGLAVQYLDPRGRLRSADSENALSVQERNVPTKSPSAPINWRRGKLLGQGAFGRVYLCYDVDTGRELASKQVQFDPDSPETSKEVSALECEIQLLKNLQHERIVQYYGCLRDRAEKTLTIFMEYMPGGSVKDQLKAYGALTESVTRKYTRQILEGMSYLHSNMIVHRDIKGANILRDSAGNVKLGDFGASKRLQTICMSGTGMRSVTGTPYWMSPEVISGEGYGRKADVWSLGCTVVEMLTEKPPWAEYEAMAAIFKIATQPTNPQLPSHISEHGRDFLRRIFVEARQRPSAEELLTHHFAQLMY
# Rce1 inh: yeast Rce1p protease inhibitors, primary screen, biochemical, fluorescence, cell-free homogeneous; CAAX prenyl protease 2 (Saccharomyces cerevisiae (strain ATCC 204508 / S288c)), Q03530; yeast membranes, quenched prenylated peptide cleavage fluorescence; calls only; 290,000 compounds, 0.27% hits;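 active = fall in fluorescence gain of 50% or more versus controls, with final raw signal at or below 3038400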
# MEKK2wt confirm: modulators of MEK5 binding to wildtype MEKK2, confirmation, biochemical, single concentration, multiplex bead flow cytometry; 5,900 compounds, 2.4% hits; shares compounds with MEKK3 PB1 HTS; binding response (% of control), % at 10 µM; Alexa488-MEK5 binding to MEKK2 WT; actives lie on both sides; in the data active = binding response below about 16% or above about 210%; inactive = in between
# MEKK2mut confirm: mutant MEKK2 PB1-MEK5 binding signal retest – biochemical, single concentration, multiplex bead flow cytometry, confirmation. 5,900 compounds, 2% hits. shares compounds with MEKK3 PB1 HTS. percent response, % at 10 µM. Alexa488-MEK5 binding to MEKK2 mutant; in the data active = percent response mostly above about 71%, no sharp cut-off; inactive = mostly below about 38%;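 also: higher means compound restores mutant binding toward wildtype level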
# MEKK3 confirm: MEKK3 wild-type PB1 binding to MEK5, inhibitors, confirmation, biochemical, bead multiplex flow cytometry, single concentration, wildtype | shares compounds with MEKK3 PB1 HTS | 5,900 compounds, 1.8% hits | binding response (% of control), % at 10 µM | Alexa488-MEK5 binding to MEKK3; active compounds read low | AID 1894, 2009;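 active = binding response below 72% of control, or above a set upper limit, though filed actives all read lower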;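 also: lower values mean stronger disruption of MEK5 binding to MEKK3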
# Hits are given with their value; - = inactive; ? = inconclusive; . = no result shown; [ ] = another dose, or the depositor's remark. Compounds with a hit are over-represented: about 2.5% of the library has one in this group of screens.
SMILES,MEKK2mut PB1 HTS,MEKK2 WT-MEK5,UBC13 inh,MEKK3 PB1 HTS,Rce1 inh,MEKK2wt confirm,MEKK2mut confirm,MEKK3 confirm
COC(C/C=C\[C@H](O)[C@@H](C)OCc1ccccc1)OC,-,-,-,-,-,.,.,.
CC(OC(=O)c1cccs1)C(=O)NCc1ccccc1 (configuration not stated),-,-,-,131,.,-,-,-
CCn1c(SCc2ccccc2)nc2c1c(=O)[nH]c(=O)n2C,-,-,-,-,-,.,.,.
CCO[C@@H]1OC(C(=O)NCc2ccccc2)=C[C@H](c2ccccc2)[C@H]1CCCO,-,-,-,-,-,.,.,.
CN1CCN(Cc2ccc(Sc3ccc(Cl)cc3)c([N+](=O)[O-])c2)CC1,-,157,-,-,-,-,-,-
COc1ccc(C(=O)N2CCN(Cc3ccc4c(c3)OCO4)CC2)cc1OC,-,-,-,-,-,.,.,.
Cn1c(C(=O)NCCCN2CCc3ccccc3C2)cc2c(=O)n(C)c3ccccc3c21,-,143.0,56.1,-,-,-,-,-
Nc1ccc(C23CC4CC(CC(C4)C2)C3)cc1,-,-,-,41[inhibitor],-,-,-,-
O=C(Nc1ccc(S(=O)(=O)NCc2ccccc2)cc1)c1ccccc1[N+](=O)[O-],-,-,-,158.0,-,-,-,-
CCS(=O)(=O)N1Cc2ccccc2CC1C(=O)Nc1ccc(OC)cc1 (configuration not stated),-,1.0[inhibitor],-,2.0[inhibitor],-,-,-,-
Nc1nn(-c2ccccc2)c(N)c1N=Nc1ccccc1,-,-,-,-,-,.,.,.
COc1ccc(OC)c(CNS(=O)(=O)c2c(C)nc3scc(C)n3c2=O)c1,-,-,-,-,-,.,.,.
CCn1c(COC(=O)CNC(=O)c2cc(OC)c(OC)c(OC)c2)nc2cc(S(=O)(=O)N(C)C)ccc21,.,.,-,.,-,.,.,.
COc1cc(CNC2CCCC2)cc(Cl)c1OCc1ccc(F)cc1,25,-,-,-,-,-,-,-
CCC(=O)N1CCc2cc(Br)cc(S(=O)(=O)NCCN3CCCCC3C)c21 (configuration not stated),-,-,-,-,-,.,.,.
Cc1cccc(NC(=S)N(CCCN2CCCC2)Cc2cccn2Cc2ccc(Cl)cc2)c1,65,206,-,-,-,-,-,-
CCNc1nc2nc3ccc(C)cn3c(=O)c2cc1C(=O)NCC1CCCO1 (configuration not stated),-,-,-,-,?,.,.,.
CC(C)C1=CC(=Nc2ccc(S(N)(=O)=O)cc2)C=C(C(C)C)C1=O,-,-,-,-,-,.,.,.
CCOC(=O)c1nc2ccccc2c(C)c1C,-,-,-,-,-,.,.,.
O=C(O)COc1ccccc1/C=N/NC(=O)c1cc2ccccc2cc1O,-,-,-,-,-,.,.,.
O=C(CCCN1C(=O)c2ccccc2C1=O)N1CCc2ccccc2C1,-,-,-,-,-,.,.,.
C/C(=N\NC(=O)CCc1ccc(S(=O)(=O)N2CCOCC2)cc1)c1ccc(Br)cc1,-,-,-,-,-,.,.,.
O=C(Nc1cccc(S(=O)(=O)N2CCCCC2)c1)c1ccc2ncsc2c1,-,59[inhibitor],-,-,-,-,-,-
COc1ccc(NC(=O)CC2C(=O)N(c3ccccc3)C(=O)N2CCc2cccs2)cc1 (configuration not stated),-,-,-,149,-,-,-,-
CC(=O)Oc1ccc(C(=O)NCc2ccc3c(c2)OCO3)cc1,-,-,-,-,-,.,.,.
SMILES,MEKK2mut PB1 HTS,MEKK2 WT-MEK5,UBC13 inh,MEKK3 PB1 HTS,Rce1 inh,MEKK2wt confirm,MEKK2mut confirm,MEKK3 confirm
CC1CCCN(C(=O)CN2C(=O)c3ccccc3C2=O)C1 (configuration not stated),-,13[inhibitor],-,29[inhibitor],-,-,-,-
O=C(Cn1cnc2c(nnn2Cc2ccc(Cl)cc2)c1=O)N1CCCc2ccccc21,-,-,-,69[inhibitor],-,-,-,-
O=C(CNC(=O)c1cccc(Cl)c1)Nc1ccc(F)c(F)c1F,-,-,-,-,-,.,.,.
N#CC1(NC(=O)CN2c3cccc4cccc(c34)S2(=O)=O)CCCCC1,.,.,-,.,-,.,.,.
c1ccc(Cc2ccc(OCCCNC3CCCC3)cc2)cc1,-,138.0,-,-,-,-,-,-
COCCN1CCC(CNCc2cn(-c3cc(C)ccc3C)nc2-c2ccccc2)C1 (configuration not stated),-,163.0,-,-,-,-,-,-
COc1ccc2cc3cc(C(=O)NCCN4CCN(c5ccccc5F)CC4)oc3nc2c1,.,.,-,.,-,.,.,.
Cc1csc(SCC(=O)Nc2sccc2C(N)=O)n1,-,1.0[inhibitor],-,2.0[inhibitor],-,-,-,-
O=C(Nc1nc2ccccc2[nH]1)NC1CCCCC1,-,-,-,-,-,.,.,.
CCOC(=O)c1c(NC(=O)Nc2ccc(F)cc2)sc2c1CCN(C)C2,-,141,-,129,-,-,-,-
CCN(CC)CCNC(=S)Nc1ccc2nc(N3CCN(CC)CC3)cc(C)c2c1,-,-,-,-,-,.,.,.
O=C(Cn1cnc([N+](=O)[O-])n1)NC1CC1,-,-,-,-,-,.,.,.
N#C/C(=C\c1ccccc1[N+](=O)[O-])C(=O)NCc1ccccc1,-,-,-,-,-,.,.,.
CC1=CC(C)(C)[N+](C)=CN1c1ccccc1,-,-,-,-,?,.,.,.
O=c1[nH]c(=O)n(-c2ccc(F)cc2)c2c1C(C(F)(F)F)(C(F)(F)F)N=C(c1ccc(F)cc1)N2,-,-,-,-,-,.,.,.
O=C(O)CC/C(=N/Nc1ccc([N+](=O)[O-])cc1)C(=O)O,-,-,-,75[inhibitor],-,-,-,-
O=C1CCN(CCc2ccccc2)CCN1[C@H](CSc1ccc(Br)cc1)Cc1ccccc1,-,154.0,-,-,-,-,-,-
Cc1ccccc1C(=O)OCc1nnc(-c2ccc(Cl)cc2)o1,-,-,-,146,-,-,-,-
